# Test results: ChEMBL document CHEMBL1961873, “Compounds: GSK PKIS; Assays: Nanosyn kinase panel” (2012)
# How the values were obtained:
# [1] = biological target: Tyrosine-protein kinase CSK (Homo sapiens) (UniProt P41240); details: at 1 µM;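 also: each value is an averaged inhibition reading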
# [2] = biological target: T1, Discoidin domain-containing receptor 2 (Homo sapiens) (UniProt Q16832); details: at 0.1 µM
# T1 sequence (whole entry): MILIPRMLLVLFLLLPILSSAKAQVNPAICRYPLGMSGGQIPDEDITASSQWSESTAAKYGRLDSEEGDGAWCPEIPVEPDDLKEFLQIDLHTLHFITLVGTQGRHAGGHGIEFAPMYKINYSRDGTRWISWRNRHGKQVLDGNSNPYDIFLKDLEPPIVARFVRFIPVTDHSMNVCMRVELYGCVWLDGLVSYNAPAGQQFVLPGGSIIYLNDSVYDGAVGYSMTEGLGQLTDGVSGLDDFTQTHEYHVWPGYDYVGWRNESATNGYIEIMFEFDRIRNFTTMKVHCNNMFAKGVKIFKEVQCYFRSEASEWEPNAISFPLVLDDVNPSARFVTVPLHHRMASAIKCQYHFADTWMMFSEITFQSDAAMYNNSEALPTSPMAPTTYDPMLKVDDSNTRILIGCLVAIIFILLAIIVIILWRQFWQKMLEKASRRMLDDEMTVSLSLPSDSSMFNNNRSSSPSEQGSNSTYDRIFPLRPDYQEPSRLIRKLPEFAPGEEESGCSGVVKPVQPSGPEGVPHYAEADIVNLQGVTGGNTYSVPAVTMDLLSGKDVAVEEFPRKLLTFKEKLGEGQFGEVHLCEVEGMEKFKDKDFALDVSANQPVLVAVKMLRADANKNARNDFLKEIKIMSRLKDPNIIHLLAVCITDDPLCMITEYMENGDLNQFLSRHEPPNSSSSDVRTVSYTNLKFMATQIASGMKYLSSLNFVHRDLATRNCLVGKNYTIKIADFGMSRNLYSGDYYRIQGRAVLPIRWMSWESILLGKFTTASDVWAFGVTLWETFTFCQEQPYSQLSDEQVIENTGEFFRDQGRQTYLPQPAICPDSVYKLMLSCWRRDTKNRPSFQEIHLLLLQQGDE
# [3] = biological target: T1, Discoidin domain-containing receptor 2 (Homo sapiens); details: at 1 µM
# [4] = biological target: Epidermal growth factor receptor (Homo sapiens) (UniProt P00533); details: at 0.1 µM
# [5] = biological target: Epidermal growth factor receptor (Homo sapiens) (UniProt P00533); details: at 1 µM
# [6] = system: Epidermal growth factor receptor (Homo sapiens), P00533 [L858R]; details: at 0.1 µM
# [7] = system: Epidermal growth factor receptor (Homo sapiens), P00533 [L858R]; details: at 1 µM
# [8] = system: Epidermal growth factor receptor (Homo sapiens), P00533 [L861Q]; details: at 0.1 µM
# [9] = system: Epidermal growth factor receptor (Homo sapiens), P00533 [L861Q]; details: at 1 µM
# [10] = system: Epidermal growth factor receptor (Homo sapiens), P00533 [T790M]; details: at 0.1 µM
# [11] = system: Epidermal growth factor receptor (Homo sapiens), P00533 [T790M]; details: at 1 µM
# [12] = system: Epidermal growth factor receptor (Homo sapiens), P00533 [L858R,T790M]; details: at 0.1 µM
# [13] = system: Epidermal growth factor receptor (Homo sapiens), P00533 [L858R,T790M]; details: at 1 µM
# [14] = biological target: Ephrin type-A receptor 2 (Homo sapiens) (UniProt P29317); details: at 0.1 µM
# [15] = biological target: Ephrin type-A receptor 2 (Homo sapiens) (UniProt P29317); details: at 1 µM
# [16] = biological target: T2, Ephrin type-A receptor 3 (Homo sapiens) (UniProt P29320); details: at 0.1 µM
# T2 sequence (whole entry): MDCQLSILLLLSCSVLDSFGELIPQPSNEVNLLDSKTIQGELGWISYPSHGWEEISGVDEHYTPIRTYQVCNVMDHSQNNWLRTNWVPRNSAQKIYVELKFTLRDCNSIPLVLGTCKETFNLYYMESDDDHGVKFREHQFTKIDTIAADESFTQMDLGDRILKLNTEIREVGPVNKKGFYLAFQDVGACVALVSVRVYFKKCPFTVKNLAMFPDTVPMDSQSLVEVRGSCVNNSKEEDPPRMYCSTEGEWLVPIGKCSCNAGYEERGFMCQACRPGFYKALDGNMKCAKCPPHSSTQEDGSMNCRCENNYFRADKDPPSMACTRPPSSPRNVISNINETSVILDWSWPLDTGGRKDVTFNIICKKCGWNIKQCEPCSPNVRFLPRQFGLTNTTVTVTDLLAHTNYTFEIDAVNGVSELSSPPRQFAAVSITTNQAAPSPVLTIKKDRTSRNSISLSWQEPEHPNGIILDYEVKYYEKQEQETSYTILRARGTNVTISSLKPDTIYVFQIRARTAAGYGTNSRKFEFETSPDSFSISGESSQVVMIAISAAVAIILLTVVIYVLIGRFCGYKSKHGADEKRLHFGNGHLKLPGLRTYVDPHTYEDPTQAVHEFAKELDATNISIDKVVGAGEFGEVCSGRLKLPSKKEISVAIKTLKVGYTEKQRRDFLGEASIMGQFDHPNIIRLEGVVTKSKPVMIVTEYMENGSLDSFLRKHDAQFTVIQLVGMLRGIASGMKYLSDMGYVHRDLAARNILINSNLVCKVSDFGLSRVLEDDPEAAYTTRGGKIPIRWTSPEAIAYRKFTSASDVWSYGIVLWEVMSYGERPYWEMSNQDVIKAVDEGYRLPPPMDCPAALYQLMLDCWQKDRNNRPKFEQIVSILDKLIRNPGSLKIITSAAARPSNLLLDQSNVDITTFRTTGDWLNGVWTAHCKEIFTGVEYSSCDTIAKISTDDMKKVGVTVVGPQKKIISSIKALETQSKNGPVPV
# [17] = biological target: T2, Ephrin type-A receptor 3 (Homo sapiens); details: at 1 µM
# [18] = biological target: Ephrin type-A receptor 4 (Homo sapiens) (UniProt P54764); details: at 0.1 µM
# [19] = biological target: Ephrin type-A receptor 4 (Homo sapiens) (UniProt P54764); details: at 1 µM
# [20] = biological target: T3, Ephrin type-B receptor 2 (Homo sapiens) (UniProt P29323); details: at 0.1 µM;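 also: reported as mean inhibition of EPHB2, from the GSK PKIS dataset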
# T3 sequence (whole entry): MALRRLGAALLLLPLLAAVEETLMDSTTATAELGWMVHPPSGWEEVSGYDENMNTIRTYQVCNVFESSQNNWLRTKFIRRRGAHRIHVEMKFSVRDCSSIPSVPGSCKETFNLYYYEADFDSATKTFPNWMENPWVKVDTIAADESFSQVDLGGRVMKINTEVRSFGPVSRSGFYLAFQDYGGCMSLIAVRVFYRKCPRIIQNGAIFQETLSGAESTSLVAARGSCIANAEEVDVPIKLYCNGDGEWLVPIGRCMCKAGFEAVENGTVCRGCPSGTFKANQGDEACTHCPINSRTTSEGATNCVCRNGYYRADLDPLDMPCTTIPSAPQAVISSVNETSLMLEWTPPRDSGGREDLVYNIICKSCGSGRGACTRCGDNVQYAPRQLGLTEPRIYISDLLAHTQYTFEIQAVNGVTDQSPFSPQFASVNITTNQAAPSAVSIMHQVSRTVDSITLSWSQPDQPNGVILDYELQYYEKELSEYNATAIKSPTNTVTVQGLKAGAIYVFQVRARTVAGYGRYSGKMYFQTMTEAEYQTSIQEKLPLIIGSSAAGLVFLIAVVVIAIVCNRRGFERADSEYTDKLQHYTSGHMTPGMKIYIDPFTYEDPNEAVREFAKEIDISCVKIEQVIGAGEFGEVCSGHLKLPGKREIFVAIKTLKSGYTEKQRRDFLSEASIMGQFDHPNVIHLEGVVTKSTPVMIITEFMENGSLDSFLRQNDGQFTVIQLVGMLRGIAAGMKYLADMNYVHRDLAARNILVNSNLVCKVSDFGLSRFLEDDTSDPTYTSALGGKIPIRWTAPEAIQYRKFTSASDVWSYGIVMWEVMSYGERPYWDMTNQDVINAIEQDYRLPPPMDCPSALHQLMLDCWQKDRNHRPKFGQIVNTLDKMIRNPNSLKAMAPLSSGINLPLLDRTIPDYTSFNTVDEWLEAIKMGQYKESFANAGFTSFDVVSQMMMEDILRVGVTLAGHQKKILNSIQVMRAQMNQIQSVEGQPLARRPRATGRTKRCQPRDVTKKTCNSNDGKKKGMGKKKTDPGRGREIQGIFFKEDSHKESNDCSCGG
# Sequence of Epidermal growth factor receptor (Homo sapiens), P00533 [T790M] (P00533 whole entry T790M): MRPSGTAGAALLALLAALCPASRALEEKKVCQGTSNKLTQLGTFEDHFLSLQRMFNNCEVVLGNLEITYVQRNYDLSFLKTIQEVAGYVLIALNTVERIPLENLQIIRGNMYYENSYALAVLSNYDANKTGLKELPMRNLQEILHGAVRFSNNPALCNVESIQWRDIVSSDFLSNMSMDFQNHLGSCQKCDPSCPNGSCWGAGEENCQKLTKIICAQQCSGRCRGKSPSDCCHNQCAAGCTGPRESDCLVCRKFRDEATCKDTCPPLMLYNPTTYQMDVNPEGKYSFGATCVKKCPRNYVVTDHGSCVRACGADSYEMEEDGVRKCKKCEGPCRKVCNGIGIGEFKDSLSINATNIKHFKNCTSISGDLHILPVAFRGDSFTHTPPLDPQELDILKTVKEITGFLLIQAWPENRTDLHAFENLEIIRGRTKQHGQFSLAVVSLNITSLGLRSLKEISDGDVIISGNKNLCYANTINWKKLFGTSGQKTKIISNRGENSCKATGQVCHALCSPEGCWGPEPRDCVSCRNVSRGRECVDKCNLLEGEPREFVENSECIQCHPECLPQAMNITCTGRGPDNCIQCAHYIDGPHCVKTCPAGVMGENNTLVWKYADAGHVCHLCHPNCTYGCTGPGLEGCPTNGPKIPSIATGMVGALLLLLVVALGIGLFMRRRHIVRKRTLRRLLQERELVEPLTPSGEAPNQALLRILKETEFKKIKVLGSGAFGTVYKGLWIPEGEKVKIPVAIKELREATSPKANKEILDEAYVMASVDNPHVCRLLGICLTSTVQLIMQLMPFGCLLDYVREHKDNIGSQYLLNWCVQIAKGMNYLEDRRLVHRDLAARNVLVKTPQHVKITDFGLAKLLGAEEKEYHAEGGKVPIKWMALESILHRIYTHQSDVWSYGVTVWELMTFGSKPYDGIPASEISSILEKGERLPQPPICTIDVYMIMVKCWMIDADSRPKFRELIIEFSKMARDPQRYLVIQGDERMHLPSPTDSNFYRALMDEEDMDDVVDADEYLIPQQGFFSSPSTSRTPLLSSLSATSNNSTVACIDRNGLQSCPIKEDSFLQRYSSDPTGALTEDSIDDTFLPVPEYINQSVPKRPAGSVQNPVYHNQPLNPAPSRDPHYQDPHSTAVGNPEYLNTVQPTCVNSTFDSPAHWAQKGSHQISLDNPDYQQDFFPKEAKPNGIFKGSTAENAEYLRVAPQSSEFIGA
# Sequence of Epidermal growth factor receptor (Homo sapiens), P00533 [L861Q] (P00533 whole entry L861Q): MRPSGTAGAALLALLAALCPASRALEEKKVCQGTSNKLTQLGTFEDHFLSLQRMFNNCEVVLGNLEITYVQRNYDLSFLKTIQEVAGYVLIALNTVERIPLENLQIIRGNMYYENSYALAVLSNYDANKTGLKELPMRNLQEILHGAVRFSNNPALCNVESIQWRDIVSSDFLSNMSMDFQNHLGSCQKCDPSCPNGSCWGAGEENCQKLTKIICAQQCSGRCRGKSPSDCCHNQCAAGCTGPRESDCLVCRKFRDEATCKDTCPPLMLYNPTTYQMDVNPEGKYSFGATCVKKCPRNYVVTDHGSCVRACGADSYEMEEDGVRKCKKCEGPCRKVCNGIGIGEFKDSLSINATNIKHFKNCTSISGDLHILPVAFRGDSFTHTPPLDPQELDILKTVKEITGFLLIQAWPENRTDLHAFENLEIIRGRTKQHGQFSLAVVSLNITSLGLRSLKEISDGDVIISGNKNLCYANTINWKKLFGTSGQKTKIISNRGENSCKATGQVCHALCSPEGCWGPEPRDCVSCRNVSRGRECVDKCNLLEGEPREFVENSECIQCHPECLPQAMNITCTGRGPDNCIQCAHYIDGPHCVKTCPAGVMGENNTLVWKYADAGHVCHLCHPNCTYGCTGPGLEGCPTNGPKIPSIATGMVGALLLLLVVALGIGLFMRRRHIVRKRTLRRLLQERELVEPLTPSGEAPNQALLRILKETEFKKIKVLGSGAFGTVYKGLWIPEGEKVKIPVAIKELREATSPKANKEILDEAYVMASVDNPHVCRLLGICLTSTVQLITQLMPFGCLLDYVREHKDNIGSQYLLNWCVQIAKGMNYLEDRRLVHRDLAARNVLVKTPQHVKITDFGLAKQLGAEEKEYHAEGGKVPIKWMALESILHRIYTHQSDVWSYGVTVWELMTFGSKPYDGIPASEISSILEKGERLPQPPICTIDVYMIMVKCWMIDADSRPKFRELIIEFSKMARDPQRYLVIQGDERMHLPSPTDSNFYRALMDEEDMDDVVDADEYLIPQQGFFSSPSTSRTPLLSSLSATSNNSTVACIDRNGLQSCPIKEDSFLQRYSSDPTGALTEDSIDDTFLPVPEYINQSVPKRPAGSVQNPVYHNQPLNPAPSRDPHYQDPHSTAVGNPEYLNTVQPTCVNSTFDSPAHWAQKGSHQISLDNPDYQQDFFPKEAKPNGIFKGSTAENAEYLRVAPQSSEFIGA
# Sequence of Epidermal growth factor receptor (Homo sapiens) (P00533 whole entry): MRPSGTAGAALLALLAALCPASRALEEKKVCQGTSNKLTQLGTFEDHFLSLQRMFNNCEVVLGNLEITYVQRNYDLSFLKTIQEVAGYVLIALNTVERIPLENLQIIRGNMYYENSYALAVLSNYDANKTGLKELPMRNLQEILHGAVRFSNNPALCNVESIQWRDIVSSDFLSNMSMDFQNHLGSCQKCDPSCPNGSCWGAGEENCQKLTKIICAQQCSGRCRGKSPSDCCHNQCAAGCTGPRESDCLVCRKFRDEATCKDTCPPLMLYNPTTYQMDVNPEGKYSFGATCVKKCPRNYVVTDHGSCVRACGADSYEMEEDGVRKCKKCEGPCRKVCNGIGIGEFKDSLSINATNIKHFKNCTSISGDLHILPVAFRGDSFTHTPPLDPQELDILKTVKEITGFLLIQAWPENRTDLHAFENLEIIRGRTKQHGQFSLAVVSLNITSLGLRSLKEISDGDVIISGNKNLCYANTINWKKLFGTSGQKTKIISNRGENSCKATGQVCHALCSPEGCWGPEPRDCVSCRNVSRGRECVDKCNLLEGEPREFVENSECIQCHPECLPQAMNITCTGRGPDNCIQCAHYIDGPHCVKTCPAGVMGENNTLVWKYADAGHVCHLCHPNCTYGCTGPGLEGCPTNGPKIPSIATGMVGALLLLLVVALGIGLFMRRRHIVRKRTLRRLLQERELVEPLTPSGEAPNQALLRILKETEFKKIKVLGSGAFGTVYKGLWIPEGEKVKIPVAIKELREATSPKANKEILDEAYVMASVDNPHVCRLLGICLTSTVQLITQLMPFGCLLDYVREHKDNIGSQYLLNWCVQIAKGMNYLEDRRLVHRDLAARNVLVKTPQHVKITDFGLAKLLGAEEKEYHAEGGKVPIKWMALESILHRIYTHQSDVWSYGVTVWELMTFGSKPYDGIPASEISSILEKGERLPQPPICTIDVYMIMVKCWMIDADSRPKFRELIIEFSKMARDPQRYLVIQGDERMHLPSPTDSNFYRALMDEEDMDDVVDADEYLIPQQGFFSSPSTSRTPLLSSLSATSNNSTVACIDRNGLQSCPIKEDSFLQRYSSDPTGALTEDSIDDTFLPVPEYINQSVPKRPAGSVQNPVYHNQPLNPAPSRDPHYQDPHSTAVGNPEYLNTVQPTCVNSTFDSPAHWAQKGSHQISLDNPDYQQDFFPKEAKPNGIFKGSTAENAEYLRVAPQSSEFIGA
# Sequence of Tyrosine-protein kinase CSK (Homo sapiens) (P41240 2-450 limits assumed): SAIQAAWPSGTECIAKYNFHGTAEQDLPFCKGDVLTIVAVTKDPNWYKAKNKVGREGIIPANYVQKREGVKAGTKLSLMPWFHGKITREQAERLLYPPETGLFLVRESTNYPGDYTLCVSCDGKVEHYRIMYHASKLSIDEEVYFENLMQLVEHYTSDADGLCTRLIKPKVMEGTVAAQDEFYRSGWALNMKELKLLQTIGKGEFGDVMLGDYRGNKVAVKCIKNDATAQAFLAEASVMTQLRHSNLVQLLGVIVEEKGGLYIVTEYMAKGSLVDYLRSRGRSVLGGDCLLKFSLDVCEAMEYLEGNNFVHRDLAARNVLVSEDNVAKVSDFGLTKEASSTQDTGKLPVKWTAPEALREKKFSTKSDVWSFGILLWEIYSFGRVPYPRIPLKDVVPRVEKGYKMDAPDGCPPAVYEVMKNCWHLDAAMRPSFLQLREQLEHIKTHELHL
# Sequence of Ephrin type-A receptor 2 (Homo sapiens) (P29317 whole entry): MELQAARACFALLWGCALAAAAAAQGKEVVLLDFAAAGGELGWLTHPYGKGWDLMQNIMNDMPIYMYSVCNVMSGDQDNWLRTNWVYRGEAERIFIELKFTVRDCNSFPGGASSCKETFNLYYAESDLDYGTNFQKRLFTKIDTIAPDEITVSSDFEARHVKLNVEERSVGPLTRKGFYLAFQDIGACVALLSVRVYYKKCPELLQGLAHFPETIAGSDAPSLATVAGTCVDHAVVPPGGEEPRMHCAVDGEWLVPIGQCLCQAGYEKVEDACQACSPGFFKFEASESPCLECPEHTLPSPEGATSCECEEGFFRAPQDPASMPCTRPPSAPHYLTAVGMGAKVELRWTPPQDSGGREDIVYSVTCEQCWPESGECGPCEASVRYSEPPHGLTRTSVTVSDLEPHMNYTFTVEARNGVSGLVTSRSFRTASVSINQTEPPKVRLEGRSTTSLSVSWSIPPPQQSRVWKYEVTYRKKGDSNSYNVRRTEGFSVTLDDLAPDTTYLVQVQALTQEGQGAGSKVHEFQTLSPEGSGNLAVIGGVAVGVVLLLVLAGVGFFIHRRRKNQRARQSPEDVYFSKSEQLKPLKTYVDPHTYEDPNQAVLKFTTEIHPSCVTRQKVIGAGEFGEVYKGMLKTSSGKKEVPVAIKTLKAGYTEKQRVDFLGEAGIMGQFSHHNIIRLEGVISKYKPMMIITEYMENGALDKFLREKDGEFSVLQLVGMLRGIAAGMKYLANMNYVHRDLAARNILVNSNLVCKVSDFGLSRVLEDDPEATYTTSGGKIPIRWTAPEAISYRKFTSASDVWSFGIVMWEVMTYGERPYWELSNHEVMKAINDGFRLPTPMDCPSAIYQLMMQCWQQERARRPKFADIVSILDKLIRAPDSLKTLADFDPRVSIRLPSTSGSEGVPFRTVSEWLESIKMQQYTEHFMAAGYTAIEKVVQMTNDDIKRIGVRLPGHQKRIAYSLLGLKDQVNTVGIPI
SMILES,inhibition [1] [%],inhibition [2] [%],inhibition [3] [%],inhibition [4] [%],inhibition [5] [%],inhibition [6] [%],inhibition [7] [%],inhibition [8] [%],inhibition [9] [%],inhibition [10] [%],inhibition [11] [%],inhibition [12] [%],inhibition [13] [%],inhibition [14] [%],inhibition [15] [%],inhibition [16] [%],inhibition [17] [%],inhibition [18] [%],inhibition [19] [%],inhibition [20] [%]
CCn1c(-c2nonc2N)nc2cncc(C(=O)N3CCNCC3)c21,4.45,1.63,1.68,1.08,2.62,3.95,3.98,3.22,5.49,2.68,3.72,0.98,3.56,1.29,1.16,3.57,2.79,9.14,11.3,10.1
CC(C)=Cc1cccc2c1/C(=N/Nc1ccc(S(N)(=O)=O)cc1)C(=O)N2,1.41,0.85,7.39,2.03,5.14,1.48,9.14,1.19,3.55,1.38,1.05,2.29,2.58,0.83,3.1,2.78,3.12,4.39,11,1.72
NS(=O)(=O)c1cccc(-c2ccc3c(NC(=O)C4CC4)n[nH]c3c2)c1,-3.46,-0.11,-9.65,0.04,0.71,-0.88,-2.32,1.67,-0.49,-1.44,-1.45,-1.29,3.22,-4.33,-3.03,-5.8,-2.02,-5.25,-5.49,-1.84
COc1ccc2cc(-c3c(-c4ccncc4)nc(-c4ccc([S+](C)[O-])cc4)n3C)ccc2c1 (stereo not drawn),-2.89,1.35,3.95,6.79,3.4,2.1,0.76,1.88,1.02,-0.14,-0.54,1.75,0.88,1.69,1.61,3.89,5.2,-2.82,8.03,3.58
O=C(Nc1n[nH]c2nc(-c3ccco3)c(Br)cc12)C1CC1,4.14,0.37,2.85,2.5,5.12,3.62,0.54,0.96,1.89,1.4,-0.71,5.44,0.25,1.53,1.29,6.55,4.24,7.41,2.95,7.31
COc1ccc(COc2ccc(Cc3cnc(N)nc3N)cc2OC)cc1,-3.17,8.57,8.13,-0.51,5.41,0.93,-1.26,-1.47,-1.95,–,-2.86,2.14,-1.75,2.27,2.74,-0.07,0.08,1.25,-0.14,1.4
Cc1nn(C)c2cc(N(C)c3ccnc(Nc4cccc(S(N)(=O)=O)c4)n3)ccc12,22.4,-2.88,–,5.33,13.9,1.02,16,2.56,9.38,1.34,7.49,1.34,12.7,1.28,18.6,6.82,16.5,12.2,43.7,7.61
CCn1c(-c2nonc2N)nc2ccncc21,-5.08,0.25,0.08,0.86,2.64,-3.87,-4.06,0.79,-0.98,-0.65,0.29,-1.07,-0.45,1.93,1.77,0.73,-0.12,5.04,-7.03,-0.84
Nc1nc(-c2ccc3c(c2)C(=Cc2cc(Br)c(O)c(Br)c2)C(=O)N3)cs1,-6.6,0.46,2.46,0.84,5.53,-3.68,8.58,0.03,1.67,-1.77,-1.57,-0.73,3.93,-4.92,-4.26,-6.05,-2.41,-6.57,-2.56,-3.26
CS(=O)(=O)CCN(CC#N)Cc1ccc(-c2ccc3ncnc(Nc4ccc(OCc5cccc(F)c5)c(Cl)c4)c3c2)o1,4.77,0.7,0.75,69.4,77.2,36.5,83.6,41.5,76.2,1.04,5.17,-1.28,0.73,-5.85,-5.32,-2.74,-2.11,1.75,5.59,6.06
CCn1c(-c2nonc2N)nc2cncc(C(=O)N3CC[C@H](N)C3)c21,5.06,1.43,1.61,0.8,2.64,3.22,5.35,3.58,4.5,2.65,3.15,1.56,1.95,-0.29,-0.49,4.99,5.74,9.5,10,5.01
Cc1cccc(-c2n[nH]cc2-c2ccc3ncccc3n2)n1,0.97,0.57,0.86,-0.16,0.24,-0.08,-1.71,-1.59,-1.42,-0.88,-0.3,-1.54,-0.13,-2.12,-2.51,0.6,3.6,3.45,4.46,1.55
CN1CCC(C(=O)Nc2n[nH]c3nnc(-c4ccccc4)cc23)CC1,6.5,0.55,1,10.2,7.57,1.7,3.79,2.96,6.37,1.89,4.1,-2.57,4.67,1.84,2.09,4.03,2.66,8.03,8.45,4.92
